Data: PubChem BioAssay (NCI)
The panel holds about 83,000 compounds, 20% with a hit somewhere; the sample as a whole holds those more often.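 Activity criterion: percent growth below 10, measured after cells in 96-well plates were exposed to a single compound concentration for 48 hours.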 Unmarked numbers belong to inactive results. The source made the active and inactive calls.

Tests used:
Assay in all cases: NCI-60 one-dose screen, 48 h (100 = growth as untreated, 0 = no growth, -100 = all killed)
Conditions in all cases: 10 µM unless noted
RPMI-8226 leukemia = system: RPMI-8226 leukemia
OVCAR-8 ovarian = system: OVCAR-8 ovarian
OVCAR-5 ovarian = system: OVCAR-5 ovarian
OVCAR-4 ovarian = system: OVCAR-4 ovarian
SK-OV-3 ovarian = system: SK-OV-3 ovarian
OVCAR-3 ovarian = system: OVCAR-3 ovarian
HS 578T breast = system: HS 578T breast
NCI/ADR-RES ovarian = system: NCI/ADR-RES ovarian
T-47D breast = system: T-47D breast
BT-549 breast = system: BT-549 breast
MDA-MB-435 melanoma = system: MDA-MB-435 melanoma
SW-620 colon = system: SW-620 colon
MCF7 breast = system: MCF7 breast
HCT-116 colon = system: HCT-116 colon
HCC-2998 colon = system: HCC-2998 colon
KM12 colon = system: KM12 colon
IGROV1 ovarian = system: IGROV1 ovarian

Structure (SMILES) | growth (RPMI-8226 leukemia) | growth (OVCAR-8 ovarian) | growth (OVCAR-5 ovarian) | growth (OVCAR-4 ovarian) | growth (SK-OV-3 ovarian) | growth (OVCAR-3 ovarian) | growth (HS 578T breast) | growth (NCI/ADR-RES ovarian) | growth (T-47D breast) | growth (BT-549 breast) | growth (MDA-MB-435 melanoma) | growth (SW-620 colon) | growth (MCF7 breast) | growth (HCT-116 colon) | growth (HCC-2998 colon) | growth (KM12 colon) | growth (IGROV1 ovarian)
C[C@H](CCC[C@H](C)OS(=O)(=O)c1ccccc1)OS(=O)(=O)c1ccccc1 | 121% | 101% | 115% | 103% | 101% | 109% | 105% | 116% | 100% | 125% | 108% | 105% | 101% | 95.1% | 120% | 107% | 
CCNc1ccc2ccccc2c1N=Nc1ccc(N=Nc2ccccc2)cc1 | 95.9% | 104% | 93.1% | 98.4% | 97.4% |  | 110% | 109% | 84.7% | 120% | 110% | 99.8% | 85.2% | 72% | 110% | 105% | 0.773% (active)
COc1ccc(Br)c2c1C(=O)CC2 | 112% | 106% | 97.8% | 107% | 112% | 103% | 140% | 110% | 133% |  | 116% | 123% | 107% | 108% | 113% | 117% | 
Nc1c(Br)cc(O)c2c1C(=O)c1ccccc1C2=O | 84% | 55.6% | 112% | 87.4% | 109% | 96.2% |  | 89.6% | 93.7% | 94.5% | 98% | 61.7% | 83.8% | 69.8% |  | 24.7% | 56.3%
NNC(=O)N/N=C1\C(=O)N(c2nccs2)C(=O)C(=O)C1c1nc2ccccc2s1 (stereo unspecified) |  | 95% | 102% | 105% | 103% | 102% | 96.2% | 103% | 77.1% | 99.1% | 109% | 96.1% | 98.5% | 88.7% | 93.2% | 100% | 93.2%
C(=C\c1ccncc1)/c1ccncc1 |  | 121% | 114% | 92.4% | 120% | 169% | 114% | 98% | 129% | 91.2% | 110% | 104% | 128% | 115% | 99.3% |  | 
C[n+]1c(/C=C\C=C\N2CCCCC2)sc2ccccc21 | -30.4% (active) | -17.7% (active) | 18.2% | 16.4% | -3.97% (active) | -24.8% (active) | 34.5% | 62.5% | 5.32% (active) | 1.35% (active) | -1.72% (active) | 12.5% | 4.75% (active) | -24.5% (active) | 14% | -11% (active) | 
COC1=C(OC)C(=O)C(SC/C=C(\C)CCCC(C)CCCC(C)CCCC(C)C)=CC1=O (stereo unspecified) |  | 18.7% | 25.7% | 27.9% | 45.4% | 13.6% | 63.6% | 11.6% | 12.5% |  | 18.5% | 18.7% | 4.9% (active) | 9.93% (active) | -4.48% (active) | 11.6% | -9.75% (active)
S=C=Nc1ccc2ccccc2c1 | 103% | 105% | 107% |  |  | 114% | 104% |  | 108% | 96.2% | 101% | 105% | 101% | 103% | 95.7% | 104% | 117%
CCCCCCCCCCC(=O)CCCCCCCCCC | 98.8% | 109% | 103% | 103% | 92.1% | 118% | 114% | 100% | 92.3% | 95.3% | 106% | 104% | 101% | 94.9% | 94.4% |  | 
Cc1cc(CC(=O)NCCO)n(CCO)c(=O)c1 |  | 103% | 106% | 108% | 104% | 106% | 101% |  | 84.1% | 111% | 107% | 98% | 102% | 97.5% | 103% | 107% | 108%
Oc1cc(O)c2c(c1)O[C@H](c1ccc(O)c(O)c1)[C@@H](O)C2 |  | 98% | 100% |  | 109% |  | 117% | 101% | 104% | 100% | 104% | 106% | 104% | 109% | 108% |  | 103%
O=S(Cc1ccccc1)/C(=C/NC(=S)Nc1cc(Cl)ccc1Cl)c1ccccc1 (stereo unspecified) | 102% | 113% | 100% | 105% | 101% |  | 102% | 105% | 104% | 96.5% | 108% | 107% | 96.9% | 109% | 103% | 100% | 95.8%
